Tests used:
[1] = biological target: Death-associated protein kinase 1 (Homo sapiens) (UniProt P53355); conditions: at 1 µM;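 further: each value is a mean inhibition figure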
[2] = biological target: T1, Serine/threonine-protein kinase DCLK2 (Homo sapiens) (UniProt Q8N568); conditions: at 0.1 µM
T1 sequence (whole entry): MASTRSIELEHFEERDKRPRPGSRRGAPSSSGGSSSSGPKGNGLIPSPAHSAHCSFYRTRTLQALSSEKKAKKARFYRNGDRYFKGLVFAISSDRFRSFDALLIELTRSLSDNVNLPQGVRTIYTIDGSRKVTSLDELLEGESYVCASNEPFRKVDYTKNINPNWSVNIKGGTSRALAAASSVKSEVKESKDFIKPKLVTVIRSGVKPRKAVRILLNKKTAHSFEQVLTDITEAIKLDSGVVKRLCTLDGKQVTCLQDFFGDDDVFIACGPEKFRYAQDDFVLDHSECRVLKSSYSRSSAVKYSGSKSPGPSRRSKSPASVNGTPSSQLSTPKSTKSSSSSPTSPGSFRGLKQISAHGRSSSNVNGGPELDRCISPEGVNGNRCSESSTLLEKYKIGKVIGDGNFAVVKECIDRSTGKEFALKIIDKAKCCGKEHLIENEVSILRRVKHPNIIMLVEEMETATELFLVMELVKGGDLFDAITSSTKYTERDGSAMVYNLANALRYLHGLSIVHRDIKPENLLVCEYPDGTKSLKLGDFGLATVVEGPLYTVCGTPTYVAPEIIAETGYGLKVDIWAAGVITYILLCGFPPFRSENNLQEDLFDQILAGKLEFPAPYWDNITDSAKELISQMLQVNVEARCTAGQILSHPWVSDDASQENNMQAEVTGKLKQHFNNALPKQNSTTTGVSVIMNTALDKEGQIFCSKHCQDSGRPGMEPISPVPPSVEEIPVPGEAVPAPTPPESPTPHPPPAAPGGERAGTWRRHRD

[3] = biological target: T1, Serine/threonine-protein kinase DCLK2 (Homo sapiens); conditions: at 1 µM
[4] = biological target: MAP kinase-activated protein kinase 2 (Homo sapiens) (UniProt P49137); conditions: at 0.1 µM
[5] = biological target: MAP kinase-activated protein kinase 2 (Homo sapiens) (UniProt P49137); conditions: at 1 µM
[6] = biological target: MAP kinase-activated protein kinase 3 (Homo sapiens) (UniProt Q16644); conditions: at 0.1 µM
Chain of MAP kinase-activated protein kinase 3 (Homo sapiens) (Q16644 whole entry, looked up): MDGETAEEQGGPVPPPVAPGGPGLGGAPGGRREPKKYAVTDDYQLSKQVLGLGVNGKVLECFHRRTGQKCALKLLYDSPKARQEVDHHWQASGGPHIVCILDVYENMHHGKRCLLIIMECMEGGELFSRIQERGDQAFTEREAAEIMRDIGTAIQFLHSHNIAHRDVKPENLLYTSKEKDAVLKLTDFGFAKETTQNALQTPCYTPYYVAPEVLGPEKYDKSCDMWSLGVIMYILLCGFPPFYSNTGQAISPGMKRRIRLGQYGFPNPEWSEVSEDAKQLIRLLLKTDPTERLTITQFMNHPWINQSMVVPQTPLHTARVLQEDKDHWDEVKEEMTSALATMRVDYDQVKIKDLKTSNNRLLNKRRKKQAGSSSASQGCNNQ

[7] = biological target: MAP kinase-activated protein kinase 3 (Homo sapiens) (UniProt Q16644); conditions: at 1 µM
[8] = biological target: Serine/threonine-protein kinase MARK1 (Homo sapiens) (UniProt Q9P0L2); conditions: at 0.1 µM
[9] = biological target: Serine/threonine-protein kinase MARK1 (Homo sapiens) (UniProt Q9P0L2); conditions: at 1 µM
[10] = biological target: MAP/microtubule affinity-regulating kinase 3 (Homo sapiens) (UniProt P27448); conditions: at 0.1 µM
Chain of MAP/microtubule affinity-regulating kinase 3 (Homo sapiens) (P27448 whole entry, looked up): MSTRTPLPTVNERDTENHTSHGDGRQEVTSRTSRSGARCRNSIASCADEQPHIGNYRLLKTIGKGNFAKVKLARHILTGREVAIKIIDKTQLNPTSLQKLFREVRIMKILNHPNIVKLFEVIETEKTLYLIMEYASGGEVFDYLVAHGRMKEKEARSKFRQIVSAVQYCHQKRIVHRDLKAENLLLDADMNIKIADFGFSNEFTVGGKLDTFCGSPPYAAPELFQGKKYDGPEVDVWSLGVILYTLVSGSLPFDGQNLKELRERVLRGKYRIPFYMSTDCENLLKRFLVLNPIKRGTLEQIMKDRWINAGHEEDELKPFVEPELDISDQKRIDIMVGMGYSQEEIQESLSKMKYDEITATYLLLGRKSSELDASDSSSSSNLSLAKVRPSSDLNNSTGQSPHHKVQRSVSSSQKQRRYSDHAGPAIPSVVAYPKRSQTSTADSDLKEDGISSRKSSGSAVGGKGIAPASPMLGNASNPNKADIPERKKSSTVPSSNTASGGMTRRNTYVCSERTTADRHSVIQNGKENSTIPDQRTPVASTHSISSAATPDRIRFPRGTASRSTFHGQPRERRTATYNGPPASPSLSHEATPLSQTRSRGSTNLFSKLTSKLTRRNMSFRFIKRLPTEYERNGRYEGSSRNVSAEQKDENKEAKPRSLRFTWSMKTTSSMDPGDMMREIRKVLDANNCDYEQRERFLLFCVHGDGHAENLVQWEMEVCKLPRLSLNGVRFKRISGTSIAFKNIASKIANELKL

[11] = biological target: MAP/microtubule affinity-regulating kinase 3 (Homo sapiens) (UniProt P27448); conditions: at 1 µM
[12] = biological target: T2, MAP/microtubule affinity-regulating kinase 4 (Homo sapiens) (UniProt Q96L34); conditions: at 0.1 µM
T2 sequence (whole entry): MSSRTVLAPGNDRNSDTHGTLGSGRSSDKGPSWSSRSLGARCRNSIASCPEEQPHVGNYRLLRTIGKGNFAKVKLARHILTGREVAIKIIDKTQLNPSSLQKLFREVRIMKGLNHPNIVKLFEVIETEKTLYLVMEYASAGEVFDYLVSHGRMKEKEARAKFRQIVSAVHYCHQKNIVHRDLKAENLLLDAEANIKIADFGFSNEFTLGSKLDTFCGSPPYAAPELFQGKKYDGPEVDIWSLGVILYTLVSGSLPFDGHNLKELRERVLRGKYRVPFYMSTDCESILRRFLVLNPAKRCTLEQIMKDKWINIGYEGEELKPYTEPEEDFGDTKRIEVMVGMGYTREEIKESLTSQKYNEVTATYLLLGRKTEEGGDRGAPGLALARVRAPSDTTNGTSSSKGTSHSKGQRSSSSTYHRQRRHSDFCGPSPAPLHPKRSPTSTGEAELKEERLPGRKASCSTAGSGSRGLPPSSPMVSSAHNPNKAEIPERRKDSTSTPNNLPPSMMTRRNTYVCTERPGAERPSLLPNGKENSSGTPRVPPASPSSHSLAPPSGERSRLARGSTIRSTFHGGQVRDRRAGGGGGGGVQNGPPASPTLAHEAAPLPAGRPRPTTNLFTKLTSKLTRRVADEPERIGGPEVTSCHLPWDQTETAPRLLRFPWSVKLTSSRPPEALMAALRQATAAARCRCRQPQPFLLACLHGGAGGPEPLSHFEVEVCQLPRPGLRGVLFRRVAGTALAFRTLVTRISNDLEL

[13] = biological target: T2, MAP/microtubule affinity-regulating kinase 4 (Homo sapiens); conditions: at 1 µM
[14] = biological target: Maternal embryonic leucine zipper kinase (Homo sapiens) (UniProt Q14680); conditions: at 0.1 µM
Chain of Maternal embryonic leucine zipper kinase (Homo sapiens) (Q14680 whole entry, looked up): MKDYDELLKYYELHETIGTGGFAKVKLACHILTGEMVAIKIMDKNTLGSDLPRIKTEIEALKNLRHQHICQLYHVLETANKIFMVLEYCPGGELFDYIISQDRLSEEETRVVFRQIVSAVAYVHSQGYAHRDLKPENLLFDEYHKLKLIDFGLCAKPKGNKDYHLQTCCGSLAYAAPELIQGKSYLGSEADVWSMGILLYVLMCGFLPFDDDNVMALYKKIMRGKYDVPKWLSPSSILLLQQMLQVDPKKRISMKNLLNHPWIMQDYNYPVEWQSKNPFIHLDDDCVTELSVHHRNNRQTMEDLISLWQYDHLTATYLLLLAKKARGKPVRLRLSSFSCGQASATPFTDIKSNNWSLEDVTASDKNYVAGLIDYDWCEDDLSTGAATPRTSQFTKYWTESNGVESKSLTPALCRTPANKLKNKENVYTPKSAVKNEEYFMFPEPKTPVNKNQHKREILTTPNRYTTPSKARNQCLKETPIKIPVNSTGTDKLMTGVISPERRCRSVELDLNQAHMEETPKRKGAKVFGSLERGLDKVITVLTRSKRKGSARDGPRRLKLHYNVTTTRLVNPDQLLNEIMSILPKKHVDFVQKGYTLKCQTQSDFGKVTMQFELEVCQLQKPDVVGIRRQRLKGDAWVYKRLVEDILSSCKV

[15] = biological target: Maternal embryonic leucine zipper kinase (Homo sapiens) (UniProt Q14680); conditions: at 1 µM
[16] = biological target: MAP kinase-interacting serine/threonine-protein kinase 1 (Homo sapiens) (UniProt Q9BUB5); conditions: at 0.1 µM
Chain of MAP kinase-interacting serine/threonine-protein kinase 1 (Homo sapiens) (Q9BUB5 whole entry, looked up): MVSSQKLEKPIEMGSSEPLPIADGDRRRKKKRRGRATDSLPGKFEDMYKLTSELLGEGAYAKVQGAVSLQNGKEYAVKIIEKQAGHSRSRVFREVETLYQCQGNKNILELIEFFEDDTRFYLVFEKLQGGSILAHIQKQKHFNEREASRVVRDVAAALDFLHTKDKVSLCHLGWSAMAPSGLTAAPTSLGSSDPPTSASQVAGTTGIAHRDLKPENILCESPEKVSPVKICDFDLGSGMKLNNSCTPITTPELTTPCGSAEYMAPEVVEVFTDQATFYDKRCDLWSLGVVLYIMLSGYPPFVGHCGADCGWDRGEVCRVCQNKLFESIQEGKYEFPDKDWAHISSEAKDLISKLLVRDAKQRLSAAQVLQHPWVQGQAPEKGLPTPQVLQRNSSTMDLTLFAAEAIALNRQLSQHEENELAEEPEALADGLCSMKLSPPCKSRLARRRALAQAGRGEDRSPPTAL

[17] = biological target: MAP kinase-interacting serine/threonine-protein kinase 1 (Homo sapiens) (UniProt Q9BUB5); conditions: at 1 µM
[18] = biological target: MAP kinase-interacting serine/threonine-protein kinase 2 (Homo sapiens) (UniProt Q9HBH9); conditions: at 0.1 µM
Chain of MAP kinase-interacting serine/threonine-protein kinase 2 (Homo sapiens) (Q9HBH9 whole entry, looked up): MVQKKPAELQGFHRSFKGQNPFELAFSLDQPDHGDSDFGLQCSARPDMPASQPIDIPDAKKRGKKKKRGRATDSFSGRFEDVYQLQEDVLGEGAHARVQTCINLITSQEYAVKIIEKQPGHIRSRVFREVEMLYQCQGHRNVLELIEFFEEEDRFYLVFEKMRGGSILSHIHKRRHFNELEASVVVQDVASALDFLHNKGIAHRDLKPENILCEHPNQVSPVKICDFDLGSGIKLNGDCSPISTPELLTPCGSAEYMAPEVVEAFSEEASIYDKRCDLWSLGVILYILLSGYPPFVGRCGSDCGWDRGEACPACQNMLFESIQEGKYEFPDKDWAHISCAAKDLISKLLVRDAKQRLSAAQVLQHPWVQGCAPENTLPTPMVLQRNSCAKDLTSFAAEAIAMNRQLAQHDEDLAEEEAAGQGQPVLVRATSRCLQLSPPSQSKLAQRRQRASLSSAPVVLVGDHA

[19] = biological target: MAP kinase-interacting serine/threonine-protein kinase 2 (Homo sapiens) (UniProt Q9HBH9); conditions: at 1 µM
[20] = biological target: Serine/threonine-protein kinase MARK2 (Homo sapiens) (UniProt Q7KZI7); conditions: at 0.1 µM;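 further: mean percent inhibition of PAR-1Balpha kinase activity, reported from the GSK PKIS screen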
Chain of Serine/threonine-protein kinase MARK2 (Homo sapiens) (Q7KZI7 whole entry): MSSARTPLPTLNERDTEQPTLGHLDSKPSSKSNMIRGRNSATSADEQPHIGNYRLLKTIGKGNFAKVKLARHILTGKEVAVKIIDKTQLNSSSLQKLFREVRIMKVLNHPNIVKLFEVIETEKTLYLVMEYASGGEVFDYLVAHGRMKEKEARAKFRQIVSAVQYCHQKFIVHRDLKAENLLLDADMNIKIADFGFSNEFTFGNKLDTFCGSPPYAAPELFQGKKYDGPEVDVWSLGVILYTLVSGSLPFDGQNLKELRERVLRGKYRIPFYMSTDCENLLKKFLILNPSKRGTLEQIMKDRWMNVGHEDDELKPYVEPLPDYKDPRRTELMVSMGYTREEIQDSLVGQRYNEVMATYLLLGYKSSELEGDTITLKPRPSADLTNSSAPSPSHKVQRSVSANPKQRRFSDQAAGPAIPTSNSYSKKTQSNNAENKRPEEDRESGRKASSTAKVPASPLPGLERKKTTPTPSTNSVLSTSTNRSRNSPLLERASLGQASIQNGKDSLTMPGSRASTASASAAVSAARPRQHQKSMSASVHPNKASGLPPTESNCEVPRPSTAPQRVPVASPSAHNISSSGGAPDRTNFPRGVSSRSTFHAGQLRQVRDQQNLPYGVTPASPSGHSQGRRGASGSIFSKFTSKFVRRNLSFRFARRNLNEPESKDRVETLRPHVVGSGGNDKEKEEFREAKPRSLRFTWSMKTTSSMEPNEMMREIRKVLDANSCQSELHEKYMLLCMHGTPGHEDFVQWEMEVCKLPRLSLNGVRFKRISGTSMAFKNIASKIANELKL

Chain of Death-associated protein kinase 1 (Homo sapiens) (P53355 whole entry, looked up): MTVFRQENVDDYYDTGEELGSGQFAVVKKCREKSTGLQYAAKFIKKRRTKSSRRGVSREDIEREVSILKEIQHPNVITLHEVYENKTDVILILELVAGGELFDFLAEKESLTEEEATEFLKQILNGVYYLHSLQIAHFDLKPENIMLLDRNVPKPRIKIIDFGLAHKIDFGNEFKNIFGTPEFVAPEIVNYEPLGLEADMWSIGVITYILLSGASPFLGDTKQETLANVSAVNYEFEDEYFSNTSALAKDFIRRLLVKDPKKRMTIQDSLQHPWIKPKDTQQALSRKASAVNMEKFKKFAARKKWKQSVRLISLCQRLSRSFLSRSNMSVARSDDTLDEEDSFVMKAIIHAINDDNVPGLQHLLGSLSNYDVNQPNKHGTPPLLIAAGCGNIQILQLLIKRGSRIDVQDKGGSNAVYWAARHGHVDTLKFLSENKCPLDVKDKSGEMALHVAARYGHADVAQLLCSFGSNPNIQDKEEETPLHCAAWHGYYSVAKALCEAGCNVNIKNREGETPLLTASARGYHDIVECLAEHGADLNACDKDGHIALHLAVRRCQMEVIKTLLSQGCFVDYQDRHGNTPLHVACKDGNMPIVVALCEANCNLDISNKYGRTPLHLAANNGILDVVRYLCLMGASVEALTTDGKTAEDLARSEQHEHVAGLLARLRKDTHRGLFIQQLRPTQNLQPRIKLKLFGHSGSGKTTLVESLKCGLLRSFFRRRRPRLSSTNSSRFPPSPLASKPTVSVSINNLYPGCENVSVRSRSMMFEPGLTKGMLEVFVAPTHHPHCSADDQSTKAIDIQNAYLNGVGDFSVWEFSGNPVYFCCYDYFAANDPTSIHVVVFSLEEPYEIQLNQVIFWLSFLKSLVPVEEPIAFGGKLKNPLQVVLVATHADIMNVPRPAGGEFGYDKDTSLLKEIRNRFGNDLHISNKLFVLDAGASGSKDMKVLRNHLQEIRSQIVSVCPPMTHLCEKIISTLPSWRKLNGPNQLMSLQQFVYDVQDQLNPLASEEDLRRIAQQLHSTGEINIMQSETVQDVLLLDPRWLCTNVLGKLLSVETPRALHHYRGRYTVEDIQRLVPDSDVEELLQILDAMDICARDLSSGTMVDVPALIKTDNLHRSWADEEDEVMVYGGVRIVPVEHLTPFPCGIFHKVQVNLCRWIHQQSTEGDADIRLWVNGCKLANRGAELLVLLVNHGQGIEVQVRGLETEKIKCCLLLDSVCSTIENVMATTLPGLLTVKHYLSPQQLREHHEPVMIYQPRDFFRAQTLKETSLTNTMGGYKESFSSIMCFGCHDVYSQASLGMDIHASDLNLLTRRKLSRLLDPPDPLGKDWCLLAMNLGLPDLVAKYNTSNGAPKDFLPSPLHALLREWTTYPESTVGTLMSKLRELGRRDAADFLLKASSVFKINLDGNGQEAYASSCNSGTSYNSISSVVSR

SMILES | inhibition [1] [%] | inhibition [2] [%] | inhibition [3] [%] | inhibition [4] [%] | inhibition [5] [%] | inhibition [6] [%] | inhibition [7] [%] | inhibition [8] [%] | inhibition [9] [%] | inhibition [10] [%] | inhibition [11] [%] | inhibition [12] [%] | inhibition [13] [%] | inhibition [14] [%] | inhibition [15] [%] | inhibition [16] [%] | inhibition [17] [%] | inhibition [18] [%] | inhibition [19] [%] | inhibition [20] [%]
CS(=O)(=O)CCNCc1nc(-c2ccc3ncnc(Nc4ccc(OCc5cccc(C(F)(F)F)c5)cc4)c3c2)cs1 | 2.59 | -1.01 | 0.18 | 0.97 | 1.7 | 2.23 | 2.67 | 1 | 1.98 | 0.8 | 1.92 | -0.17 | 1.58 | 0.45 | 2.55 | 3.67 | 7.54 | 0.84 | 6.94 | 0.22
NC(=O)c1sc(-n2cnc3ccccc32)cc1OCc1ccccc1Br | 10.6 | -1 | -0.82 | 4.58 | 6.13 | 8.98 | 12.7 | 2.32 | 5.92 | -0.1 | 5.83 | 1.43 | 5.23 | 4.71 | 10.1 | 2.14 | 11.7 | 0.25 | 4.3 | 1.95
NS(=O)(=O)c1cccc(-c2cc3ccncc3cc2OCc2ccccc2)c1 | 7.29 | 0.9 | 0.91 | 2.83 | 3.32 | 4.06 | 3.27 | 5.91 | 9.52 | 5.98 | 9.67 | 2.91 | 6.29 | 4.44 | 6.24 | 3.03 | 6.7 | 3.83 | 25.1 | 3.3
c1ccc(Nc2ncc(-c3ccccc3)o2)cc1 | 5.31 | 0.92 | 3.72 | 1.35 | 2.04 | 4.43 | 5.91 | 1.31 | 4.58 | 1.16 | 4.02 | 2.77 | 4.32 | 5.53 | 9.84 | 1.77 | 3.22 | 0.51 | 4.71 | 0.14
Cc1cc(O)cc(C)c1/C=C/c1cncc(C(=O)N(C)C)c1 | 5.28 | 3.47 | 0.19 | 0.52 | 0.82 | 0.87 | 1.23 | 1.15 | 1.29 | 2.67 | 13.7 | 1.25 | 2.49 | 3.84 | 4.23 | 4.18 | 18 | 2.2 | 9.99 | -1.4
CCCN1CCCC(c2ccc(Nc3nc(Nc4cc(F)ccc4C(N)=O)c4cc[nH]c4n3)c(OC)c2)C1 (stereo not given) | 47.1 | 2.57 | 7.08 | 2.17 | 3.54 | 8.62 | 17.3 | 11 | 52.9 | 19.9 | 68.3 | 7.3 | 40.7 | 24 | 75.2 | 3.82 | 5.92 | 1.87 | 2.51 | 6.68
COc1cc2ncnc(Nc3ccc(C)c(O)c3)c2cc1OC | 6.25 | 2.8 | 0.34 | 3.52 | 3.42 | 5.93 | 7.13 | 4.14 | 7.86 | 4.06 | 6.46 | 1.47 | 4.13 | 5.67 | 8.15 | 6.8 | 30.9 | 3.13 | 15.8 | 2.85
